Holding throughout (experiment): pooled miR-30 sensor sort-seq; sequence = guide strand
Holding throughout (settings): shRNA

In experiment [1] the target is CNOT1.
The target of experiment [2] is CNN2.
In experiment [3] the target is CNGB1.
The target of experiment [4] is COL20A1.
Experiment [5] has as its target COL16A1.
Experiment [6] concerns the target COG2.

We go through 30 sequences from the OligoGym collection.
Also: reference of the scale not given here.

The sequence TATCTCTTTACTAAAGTGCTGG showed a sensor-assay potency score (higher = more potent) in experiment [1] of -0.169.

For TTGGACAGGAGCCGGTTCTTGA, the sensor-assay potency score (higher = more potent) in experiment [2] is -0.733.

In experiment [2], TATTTCACATTATCTCACGGAG returned a sensor-assay potency score (higher = more potent) of -0.296.

In experiment [1], TTGAAATCCAGGATGGTCCAGT gave a sensor-assay potency score (higher = more potent) of 0.513.

Turning to TTGTAGTTCACGTCGATGGCGA, in experiment [3], the sensor-assay potency score (higher = more potent) was -0.201.

On to TTATATGTAACTCTTTATCAGG, for which the sensor-assay potency score (higher = more potent) in experiment [1] is -0.895.

The sequence TAGCTGGTGCCAGTTCTGCATG displayed a sensor-assay potency score (higher = more potent) in experiment [2] of -1.58.

On to TAGCTTGTTCATGAGTGTGCAT, for which, in experiment [2], the sensor-assay potency score (higher = more potent) is -0.436.

On to TTTCTCTGTCCGCTCCTTGAAG, for which the sensor-assay potency score (higher = more potent) in experiment [3] is -0.823.

With TATTCTTCAAACAAGTTCCTTA, the sensor-assay potency score (higher = more potent) in experiment [1] is 0.402.

AATACTTCCTGAAACTTGCGGG: in experiment [2], the sensor-assay potency score (higher = more potent) was found to be 0.259.

Take TTTTGTGTCATATTTGACTGTG: the sensor-assay potency score (higher = more potent) in experiment [1] turned out to be 0.162.

In experiment [1], TAGGTGAAGATCATACTGCTGC gave a sensor-assay potency score (higher = more potent) of 0.544.

As to TCGAACTTTGACACGTGTGAGG, the sensor-assay potency score (higher = more potent) in experiment [4] was -1.19.

In turn, TTAATGATCTCTTGTCTGATGA yielded a sensor-assay potency score (higher = more potent) in experiment [5] of -0.576.

In experiment [6], TCATCTGACCAACACCTCCTAA came in with a sensor-assay potency score (higher = more potent) of -1.05.

In experiment [5], TTGCGGATCTTCTTGATGGCAG returned a sensor-assay potency score (higher = more potent) of -0.676.

As to TTGGTAAGGATCCCAGTTCTGC, the sensor-assay potency score (higher = more potent) in experiment [5] is -0.831.

For TAGACCTTGCCTTCAGACTGTG, the sensor-assay potency score (higher = more potent) in experiment [5] came to 0.244.

TCTTCCTGAGCTTTTCTCCTGG registered a sensor-assay potency score (higher = more potent) in experiment [4] of -0.053.

In the case of ATTTTAATGATCTCTTGTCTGA, the sensor-assay potency score (higher = more potent) in experiment [5] was -0.577.

TTCTCTGCCAATCTGACCAGGG: the sensor-assay potency score (higher = more potent) in experiment [5] is -0.174.

For TTGTCGTCGTCGCTCATGCCAC, the sensor-assay potency score (higher = more potent) in experiment [6] is -1.52.

In the case of TCTTGTCTGATGAACCTCTTGA, the sensor-assay potency score (higher = more potent) in experiment [5] was 0.162.

The sequence TTAATCTCTTTACACTAGCCTG showed a sensor-assay potency score (higher = more potent) in experiment [6] of -1.22.

Turning to TTCCACTTCTTATTGAAGCTGT, the sensor-assay potency score (higher = more potent) in experiment [6] was 0.407.

As for TTGACTTCCAGGGATATCTGTG, the sensor-assay potency score (higher = more potent) in experiment [5] is -0.154.

Sequence TTGAACTCCTGGTAGACCGGGT showed a sensor-assay potency score (higher = more potent) in experiment [5] of 0.285.

TGTAGTAAGCCATTCTCTCATC showed a sensor-assay potency score (higher = more potent) in experiment [5] of -0.613.

As to TTGTTTGAGCTTATCCTTGTGT, in experiment [6], the sensor-assay potency score (higher = more potent) came out at 0.0501.
